Assay outcomes as filed in PubChem.
KCNQ2 block: blocks the rat KCNQ2 potassium channel; O88943; CHO-K1 KCNQ2, FluxOR thallium flux, 20 min; active compounds read low; B-score at 10 µM; 310,000 compounds, 1.1% hits; AID 2156;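 active = fluorescence ratio B-score at most minus 3 library SDs, with starting brightness B-score within 2 library SDs, cut at about -5.5 in these data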
Target sequence (O88943 whole entry, looked up): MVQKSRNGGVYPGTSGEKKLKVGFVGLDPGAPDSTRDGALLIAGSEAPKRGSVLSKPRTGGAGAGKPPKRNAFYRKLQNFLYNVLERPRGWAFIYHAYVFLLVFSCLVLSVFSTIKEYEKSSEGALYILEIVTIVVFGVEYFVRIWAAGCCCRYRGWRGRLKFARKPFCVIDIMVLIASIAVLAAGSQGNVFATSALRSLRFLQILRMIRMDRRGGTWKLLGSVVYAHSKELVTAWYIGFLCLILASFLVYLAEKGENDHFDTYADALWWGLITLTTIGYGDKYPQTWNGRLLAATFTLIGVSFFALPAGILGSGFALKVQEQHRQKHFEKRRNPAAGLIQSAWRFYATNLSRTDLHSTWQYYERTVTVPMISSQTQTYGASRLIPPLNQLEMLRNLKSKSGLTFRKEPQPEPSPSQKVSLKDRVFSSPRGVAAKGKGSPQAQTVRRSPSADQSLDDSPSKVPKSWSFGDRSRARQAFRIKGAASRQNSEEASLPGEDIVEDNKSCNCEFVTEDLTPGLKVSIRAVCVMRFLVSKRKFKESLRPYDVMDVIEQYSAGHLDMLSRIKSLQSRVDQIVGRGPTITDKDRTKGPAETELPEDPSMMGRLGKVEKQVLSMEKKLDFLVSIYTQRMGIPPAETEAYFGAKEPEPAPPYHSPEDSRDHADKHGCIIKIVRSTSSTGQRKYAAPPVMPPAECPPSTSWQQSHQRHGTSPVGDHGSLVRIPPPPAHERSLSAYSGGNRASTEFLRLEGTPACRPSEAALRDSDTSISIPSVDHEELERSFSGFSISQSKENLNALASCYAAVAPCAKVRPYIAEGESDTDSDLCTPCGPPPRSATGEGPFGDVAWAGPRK
KCNQ2 enhance: KCNQ2 (rat) channel potentiation | O88943 | CHO-K1 KCNQ2, FluxOR thallium flux fluorescence; active compounds read high | B-score at 10 µM | 310,000 compounds, 0.54% hits | AID 2239;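 active = fluorescence ratio B-score at least 3 SD of library B-scores, with initial fluorescence B-score within 3 of them, cut at about 5.3 in these data; same plate scores as AID 2156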;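 note: B-score of peak minus minimum over baseline fluorescence ratio after K+ and Tl+ stimulus; positive B-score means potentiation of KCNQ2 with more thallium influx and brighter signal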
* hit, by the source's call; i = inactive; nt = no result given. In the library only some 1.6% were active in any assay of this set; here they are far more common.

SMILES	KCNQ2 block	KCNQ2 enhance
Cc1cc(OCC(O)CN2CCCC2)cc(C)c1Cl (stereo not drawn)	i	0.13
COc1ccc(NC(=O)Cc2c(Sc3ccccc3)c3ccccc3n2C)cc1	-6.3*	-6.3
CC(NC(=O)COC(=O)C1CCC1)c1ccccc1 (stereo not drawn)	i	nt
COc1ccccc1C(=O)C1CCCN(C(=O)c2ccco2)C1 (stereo not drawn)	i	nt
COc1cccc(CNC(=O)C2=C(C)C(=O)OC23CCC(C)CC3)c1 (stereo not drawn)	-6.9*	-6.9
O=C(CNC(=O)Cc1ccc(Cl)cc1)NCc1ccco1	i	2.1
Cc1cc(/C=C2\C(=N)N3N=C(S(C)(=O)=O)SC3=NC2=O)c(C)n1Cc1ccccc1	i	1.2
COc1ccc(C(=O)CCC(=O)Nc2cc(Cl)c(O)c(Cl)c2)cc1	i	0.01
Cc1cccc(/C=C/c2onc(C)c2S(=O)(=O)N2CCC(C(=O)N3CCC(C)CC3)CC2)c1	i	nt
CCc1ccc(N(CC(=O)NC2CCCC2)C(=O)CCC(=O)Nc2ccccn2)cc1	i	nt
Cc1ccc(-c2cc(C(=O)NC3=NCCS3)c3cc(Br)ccc3n2)o1	-6.3*	-6.3
COc1ccc(NC(=S)N2CCN(S(=O)(=O)c3ccc(OC)cc3)CC2)cc1	i	nt
COc1ccc(-c2[nH]ncc2CNC(C)CCn2cccn2)cc1F (stereo not drawn)	i	1.8
COc1ccccc1N1CCN(C(=O)c2oc3ccc(Br)cc3c2C)CC1	i	nt
CC(C)Cn1cc(C(=O)N2CCN(c3ccccn3)CC2)c2c3ccccc3n(C)c2c1=O	-5.7*	-5.7
CCOC(=O)C1=C(C)NC(C)=C(C(=O)OC)C1c1cccc([N+](=O)[O-])c1 (stereo not drawn)	i	nt
COc1ccc(NC(=O)C2CCCN(c3nn4c(=O)cc(C)nc4s3)C2)c(OC)c1 (stereo not drawn)	i	nt
COc1cccc(CNc2ccc3[nH]c(=O)[nH]c3c2)c1OCc1ccccc1Cl	i	2.1
CSc1nc(Cl)c(Cc2ccc(OC(C)C)cc2)c(N(C)C)n1	-6*	-6
COC(=O)c1c(-c2ccccc2)csc1NC(=O)CSc1ncnc2sc(C)c(C)c12	-5.6*	-5.6
CCOC(=O)N/N=C\c1ccc(OC/C=C/c2ccccc2)cc1	i	nt
Cc1ccc(S(=O)(=O)NC(CC(C)C)C(=O)N2CCCC2)cc1 (stereo not drawn)	i	0.82
Cc1ccc(C)c(N2CCN(S(=O)(=O)c3c(C)[nH]c(C)c3C(=O)N3CCCCC3)CC2)c1	-6.7*	-6.7
CCC(=O)N(CCC(c1ccco1)c1ccccc1OC)Cc1cccs1 (stereo not drawn)	i	nt
O=C(c1ccco1)[C@@H]1[C@@H]2C(=O)N(c3ccccc3)C(=O)[C@@H]2C2c3ccccc3C=CN21 (stereo partly drawn)	i	nt
SMILES	KCNQ2 block	KCNQ2 enhance
CCN(C(=O)/C=C/c1ccc2c(c1)OCO2)c1ccccc1	-6*	-6
NC(=O)c1ncc(C(F)(F)F)cc1Oc1cccnc1	i	1
Cc1cc(Cl)ccc1OC(C)C(=O)Nc1cnn(CCCC(=O)O)c1 (stereo not drawn)	i	nt
Cc1nnc(SCC(=O)Nc2ccc(O)cc2)c2ccccc12	-5.6*	-5.6
Cc1ccc(S(=O)(=O)N2CCC(=O)N(C(COCc3cccc(C)c3)Cc3ccccc3)CC2)cc1 (stereo not drawn)	-6.5*	-6.5
CC1CCCC(C)N1C(=O)COC(=O)Cc1ccc(Cl)cc1 (stereo not drawn)	i	nt
COc1ccccc1N1CCN(Cc2cc(=O)c(OCC(=O)NC(C)C)co2)CC1	i	nt
CCc1nc(N2CCCCC2C)c2oc3ccccc3c2n1 (stereo not drawn)	-7.5*	-7.5
COc1cccc(CNC(=O)N2CCN(c3ccccc3Cl)CC2)c1	i	0.46
CN(C)N=Nc1nc2c(c(=O)n(C)c(=O)n2C)n1CC1CO1 (stereo not drawn)	i	1.6
COc1ccc(Cl)cc1C(=O)OCC(=O)N(C)CC(=O)Nc1ccc(F)cc1	i	2.7
O=C(c1ccc(OC2CCN(Cc3ccccn3)CC2)cc1)N1CCCCO1	i	nt
O=C(Nc1ccccc1Cc1ccccc1)c1oc2ccccc2c1COc1ccccc1	i	nt
O=C(Cn1nnc(-c2ccccc2)n1)N1CCCCC1	i	1.5
Cc1ccc(N(C(=O)c2csnn2)C(C(=O)NC2CCCCC2)c2cccnc2)cc1C (stereo not drawn)	i	nt
O=C(c1cccc(F)c1)N1CCCc2ccccc21	i	1
C=CCn1c(SCc2csc(C)n2)nc2sc3c(c2c1=O)CCC(C)C3 (stereo not drawn)	i	nt
Fc1ccc(-c2nc3ccccc3[nH]2)cc1	i	0.68
O=C(c1cccn2c(=O)c3ccc(Cl)cc3nc12)N1CCN(Cc2ccc3c(c2)OCO3)CC1	-5.8*	-5.8
Cn1c2ccccc2c(=O)c2ccc(C#CC3(N)CCCCC3)cc21	-7.3*	-7.3
Cn1c(CC(=O)Nc2ccccc2)c(Sc2ccccc2)c2ccccc21	-6.2*	-6.2
CCOc1ccc(OCc2ccc(C(=O)N3CCCCC3)o2)cc1	i	0.18
COC(=O)C/C=C/[C@@H](C)[C@@H](/C=N/OC[C@H]1O[C@H](c2ccccc2)C=C[C@@H]1Oc1ccc(OC)cc1)OC	-6.9*	-6.9
CCOC(=O)N/N=C(\C)c1ccc(-n2cnnn2)cc1	i	nt
CCOC(=O)c1c(C)n(-c2ccc(C)cc2)c2ccc(OCC(O)CNCC3CCCO3)cc12 (stereo not drawn)	-6.3*	-6.3
SMILES	KCNQ2 block	KCNQ2 enhance
CC(C)N1CCc2c(sc(NC(=O)c3nc4ccccc4s3)c2C(N)=O)C1	i	nt
CC(C)CCOP(=O)(c1ccc(N(C)C)cc1)C(O)c1c(Cl)cccc1Cl (stereo not drawn)	-5.6*	-5.6
O=C(Cc1ccc(Cl)cc1Cl)NC1CCCCCC1	i	3
COc1ccc(CC(=O)NNC(=O)CSc2nc(C)c(C)c(=O)[nH]2)cc1	i	0.2
COc1ccc(CCN(Cc2nc3ccccc3c(=O)[nH]2)C(=O)c2ccco2)cc1	i	0.37
CCc1nnc(NC(=O)CCC(=O)NC2CCCCCCC2)s1	i	0.57
O=C(CCN1C(=O)C2CCCCC2C1=O)N1CCN(S(=O)(=O)c2ccccc2)CC1 (stereo not drawn)	i	nt
COc1ccccc1N1CCN(C(=O)COc2ccc(Cl)cc2Br)CC1	i	nt
COc1ccc(NS(=O)(=O)c2cccc(C(=O)NNC(=O)CNC(=O)c3cccc(C)c3)c2)cc1	i	nt
CC(=O)NNC(=S)NC(=O)C(c1ccccc1)c1ccccc1	i	nt
CSCCC(NS(=O)(=O)c1cccs1)C(=O)NCc1ccccc1 (stereo not drawn)	i	3.2
O=C(NC1CCCCC1)C(c1cccs1)N(C(=O)Cc1c[nH]c2ccccc12)c1ccc(F)cc1 (stereo not drawn)	-6.8*	-6.8
C/C(=N\O)C1(C)N(O)C(C)(C)C(c2ccco2)=[N+]1[O-] (stereo not drawn)	i	nt
Cc1ccc(-n2ncc3c(=O)n(CC(=O)N4CCN(c5ccccc5)CC4)cnc32)cc1C	i	1
CCC(Sc1nnnn1-c1ccccc1)C(=O)NC(C)c1ccccc1 (stereo not drawn)	i	nt
Cc1cc(C(=O)Nc2cccc(C)c2C)c2ccccc2n1	-5.8*	-5.8
Cc1ccc(C)c(N(CC(=O)NC2CCCC2)C(=O)c2oc(C(C)(C)C)cc2C)c1	-6.6*	-6.6
O=C(NN1C(=O)/C(=C/c2cccc(O)c2)SC1=S)c1ccccc1O	-8.3*	-8.3
